Reference: ChEMBL document CHEMBL4513216, “Probing the Open Global Health Chemical Diversity Library for Multistage-Active Starting Points for Next-Generation Antimalarials” (ACS Infect Dis, 2020)
Hit rate of the full screen: of about 69,000 compounds, about 8,600 (12%) showed an effect of 50% or more. What follows is part of a selection rich in strong results, with near analogues and random picks from the rest.

system: Plasmodium berghei; assay: Screen against P. berghei liver stage (PbLuc), transformed with Luciferase, at 10uM; format: functional, HepG2; conditions: tested at 10 uM

SMILES	INHIBITION
CC(C)N1CCC(C(=O)N2CCCN(c3ccccc3)CC2)CC1	33.9%
COCC1CN(C(=O)c2ccoc2C)Cc2nccn2C1 (centres undefined)	35.3%
CCO[C@H]1CC[C@H]2[C@@H]1OCCN2C(=O)COc1ccccc1	62%
Cc1ccc(CN2CCNC(C(=O)NC3CC3)C2)cc1C (centres undefined)	-2.25%
CCCC1CCCN(C(=O)Nc2ccc(F)c(C(N)=O)c2)CC1 (centres undefined)	53.8%
Cc1nc2c(C#N)cnn2c(C)c1CCC(=O)N(C)C(C)C(C)C (centres undefined)	62.8%
Cc1ncsc1C(=O)NCCSCc1cccs1	63.4%
Cn1nc(C2CCN(CC(=O)NC3CC3)CC2)n(-c2ccccc2)c1=O	-21.3%
CN(C)CC(=O)N1CCOC2(CCCN(c3ncccc3F)C2)C1 (centres undefined)	21.8%
COCCC1(CO)CCCN(C(=O)CCC(F)(F)F)C1 (centres undefined)	-1.49%
O=C(c1ccccn1)C1CCCN(c2nccc(CCC(F)(F)F)n2)C1 (centres undefined)	35.1%
Cc1cn2c(n1)CCC(NC(=O)c1csc(C(C)C)n1)C2 (centres undefined)	19.5%
CC(O)(CNS(=O)(=O)Cc1ccon1)c1ccsc1 (centres undefined)	1.98%
Cc1ccc2ncn(C(C)Cn3cccn3)c(=O)c2c1 (centres undefined)	3.82%
Cc1cnccc1CN(C)C1CCN(c2ncnc3[nH]cnc23)CC1	48.9%
Fc1ccc(N2CCCN(c3ccc(Cn4ccnc4)cn3)CC2)cc1	92.8%
COc1ccc(CN2CCCC3(CCN(c4ccsc4)C3=O)C2)cc1 (centres undefined)	72.8%
Fc1cccc2[nH]c(CN3CCn4c(nnc4C4CC4)C3)nc12	-33.5%
Cc1nccn1C1CCCN(C(=O)c2ccc(N(C)C)nn2)C1 (centres undefined)	-22.9%
CCS(=O)(=O)CCNC(=O)NC(C)c1ccc(C)s1 (centres undefined)	17%
Fc1ccc(-c2n[nH]cc2CNCCn2cccn2)cc1	77.6%
c1ccc(-n2cc(CNCC3CCCN3c3cccnn3)cn2)cc1 (centres undefined)	41.5%

SMILES	INHIBITION
C[C@@H]1CN(Cc2cc3ccccc3n2C)CC[C@@]1(O)C1CC1	8.7%
CCc1ccc(Cn2nccc2NC(=O)C2CCS(=O)(=O)C2)cc1 (centres undefined)	11.8%
O=c1c(S(=O)(=O)N2CCCC2)cccn1Cc1ccc(F)cc1Cl	24.2%
COc1ccc(OCc2sc(C3(O)CCCNCC3)nc2C)cc1 (centres undefined)	31.3%
Cc1nnsc1CN1CC[C@@](O)(C2CCC2)[C@H](C)C1	66.7%
COC(=O)c1cccc(C(=O)N2CCN(c3ccc(Cl)cc3)CC2)n1	-18.3%
O=C(c1cnc(O)cc1O)N1CCCC(CCc2ccccc2F)C1 (centres undefined)	15.8%
O=C(c1cc[nH]n1)N1CCCC1c1cncc(CN2CCOCC2)n1 (centres undefined)	11.8%
Cc1cnc2n(c1=O)C(CC(=O)NCc1ccc(F)cc1)CS2 (centres undefined)	18.3%
O=C1NCC(C(=O)Nc2ncc(Cc3cccc(F)c3)s2)N1 (centres undefined)	12.7%
CCn1ccnc1CN1CCN(CCOc2ccccc2C#N)CC1	14.1%
Cc1nn(C)c(Cl)c1C1CCCN1Cc1cccc(C(N)=O)c1 (centres undefined)	11.2%
Cc1noc(C)c1CN(C)CC(=O)Nc1ccnn1C(C)C1CC1 (centres undefined)	-72.5%
CC(C)(C)c1nc(CN(Cc2ccccc2Cl)C2CCCC2)no1	9.35%
COCCN1CCCC2(CCN(c3cc(C)c(C#N)c(C)n3)C2)C1=O (centres undefined)	-8.25%
O=C(O)C1CN(Cc2cccc(-c3ccccn3)c2)CCO1 (centres undefined)	-1.45%
COCCN1CCO[C@@H]2CN(C(=O)c3ccc4[nH]ccc4c3)CC[C@@H]2C1	1.36%
Cn1ccnc1CN1CCC2(CC1)CCN(Cc1ccoc1)C2	-37.4%
CC(OCC1CC1)C(=O)Nc1ncn(CC(=O)N2CCCCCC2)n1 (centres undefined)	51.7%
Cn1ncc2c1CCCC2NCc1cnc(-c2ccccc2)nc1 (centres undefined)	33%
Cn1ccnc1C(NCc1ccc(Br)cc1)c1ccccc1 (centres undefined)	-32.9%
CN(C)c1ncccc1CNc1cc(N2CCCC2CO)ncn1 (centres undefined)	26.4%

SMILES	INHIBITION
CCCn1cnnc1CN(C)C(=O)C1CCCN(C2CCN(C)CC2)C1 (centres undefined)	-21.3%
CC(=O)N1CCC2(CCN(CC3CCOC3)C2)CC1 (centres undefined)	42.1%
CN(CCCNC(=O)N1CCCC1c1ccsc1)c1ccccn1 (centres undefined)	52%
CCc1nnc2n1CCN(C(=O)c1ccc3cc[nH]c3c1)C2	-7.53%
O=C(CCn1ccc2ccccc21)Nc1ccnn1CC1CCOC1 (centres undefined)	10.1%
COc1cc(N2CC3(CCN(c4ncccn4)C3)C2)ncn1	12.1%
O=C(O)c1c[nH]c2cc(NS(=O)(=O)c3cc(F)ccc3Cl)ccc12	-31.8%
CN(C)S(=O)(=O)NC1CCCc2c1cnn2-c1ccc(C(C)(C)C)cc1 (centres undefined)	58.8%
Cc1csc(C(C#N)C(=O)NCc2cccnc2)n1 (centres undefined)	26.5%
CCC(C)(COc1ncccc1Cl)NCC(=O)NCC(C)C (centres undefined)	57.4%
Cc1cc(CN(C)CC2CCCN(CCc3ccc(Cl)cc3)C2)[nH]n1 (centres undefined)	86.6%
Cn1nc(Br)nc1Sc1ccccc1NC(=O)C1CC1	37.4%
COCCO[C@H]1CCN(C(=O)NC2CC2)[C@H]1Cc1cnn(C)c1	62.8%
C[C@@H]1C(=O)NC[C@H]2CN(Cc3ccsc3)C[C@H]21	27.4%
Cc1nnc(SCc2cccc(F)c2)n1CC(N)=O	20.9%
CCC(NC(=O)c1nn(C)cc1C(=O)O)c1ccccc1 (centres undefined)	15.9%
N#CCCn1cnc2c(Br)cccc2c1=O	33.6%
CCn1cc(NC(=O)c2c(C)nn(C)c2C)c(C(N)=O)n1	27.4%
CN(C)[C@H]1CCCCN(C(=O)CCc2csc(N)n2)C1	16.8%
CCN1CCNC(=O)C12CCN(C(=O)Cc1ccsc1)CC2	-23.1%
